PubChem BioAssay (EPA / NIEHS)
Active and inactive are the calls of the source. Rule for the calls: active = hit-call score of the fitted dose curve at least 0.9, where 1 is the maximum; inactive = score below 0.9.

molecular target: Cellular tumor antigen p53 (Homo sapiens) (UniProt P04637); assay: ATG_p53_CIS: Attagene CIS-FACTORIAL HepG2 Assay for human p53 Transcription Factor (AID 2282994); conditions: HepG2 p53 cis-element reporter, Attagene mRNA; actives raise or lower the signal
Procedure, shortened: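 Read-out: reporter mRNA by RT-PCR plus capillary electrophoresis with fluorescence detection. Human HepG2 liver cells carried transfected multi-reporter cis-element constructs, dosed 24 h. Gain or loss of signal fitted bidirectionally against DMSO control.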

Chain of Cellular tumor antigen p53 (Homo sapiens) (P04637 whole entry, looked up): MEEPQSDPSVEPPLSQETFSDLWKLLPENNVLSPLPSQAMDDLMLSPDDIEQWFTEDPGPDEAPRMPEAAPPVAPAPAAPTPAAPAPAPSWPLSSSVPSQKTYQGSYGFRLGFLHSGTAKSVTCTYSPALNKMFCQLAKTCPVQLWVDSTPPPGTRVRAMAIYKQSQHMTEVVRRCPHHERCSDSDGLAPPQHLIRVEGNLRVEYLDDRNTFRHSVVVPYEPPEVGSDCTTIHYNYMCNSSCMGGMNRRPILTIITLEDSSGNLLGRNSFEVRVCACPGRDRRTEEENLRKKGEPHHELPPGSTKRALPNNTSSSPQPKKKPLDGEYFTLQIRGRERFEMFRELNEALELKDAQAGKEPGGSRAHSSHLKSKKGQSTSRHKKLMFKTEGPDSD

Structure (SMILES)	outcome	AC50
Brc1ccccn1	inactive	
O=C1OC(=O)c2ccc3c4c(ccc1c24)C(=O)OC3=O	inactive	
NCC(F)(F)C(F)(F)C(F)(F)C(F)(F)C(F)(F)C(F)(F)F	inactive	
CC(C)(C)C(=O)C1C(=O)c2ccccc2C1=O	inactive	
O=C1c2c(O)ccc(Nc3ccc(CCO)cc3)c2C(=O)c2c([N+](=O)[O-])ccc(O)c21	inactive	
CC(C)OC=O	inactive	
O=S(=O)(Cl)C(F)(F)C(F)(F)C(F)(F)C(F)(F)C(F)(F)C(F)(F)C(F)(F)C(F)(F)F	inactive	
CC1=CCC(=O)O1	inactive	
CC(O)C#CC(C)O (configuration not stated)		167 µM (active)
NC(=O)C(F)(F)C(F)(F)C(F)(F)C(F)(F)C(N)=O	inactive	
CC(C)OC(=O)COc1ccc(Cl)cc1Cl	inactive	
CCn1c2ccccc2c2ccccc21	inactive	
OCC(F)(F)C(F)(F)C(F)(F)CO	inactive	
CCN(CCO)S(=O)(=O)C(F)(F)C(F)(F)C(F)(F)C(F)(F)C(F)(F)C(F)(F)C(F)(F)C(F)(F)F	inactive	
NC(=O)C(F)(F)C(F)(F)C(F)(F)C(F)F	inactive	
O=C=Nc1cccc2c(N=C=O)cccc12	inactive	
CC1=CC2C3C=CC(C3)C2C1C (configuration not stated)		80.4 µM (active)
O=C1C=CC(=O)N1c1ccccc1	inactive	
O=C=NCc1cccc(CN=C=O)c1	inactive	
O=C(O)C(F)(F)OC(F)(F)C(F)(F)OC(F)(F)C(F)(F)OC(F)(F)F	inactive	
NC(O)(C(F)(F)F)C(F)(F)F	inactive	
O=C(Cl)C(F)(F)C(F)(F)C(F)(F)C(F)(F)C(F)(F)C(F)(F)C(F)(F)F	inactive	
